# High-throughput results (PubChem BioAssay)
# Sampled rows, rich in hits. Any-hit rate of the full collection: about 19%.
# HT1080-NT tox: kills 2HG-producing HT-1080-NT fibrosarcoma cells; HT-1080-NT fibrosarcoma viability, CellTiter-Glo ATP luminescence, 48 h; Potency, µM (titrated, usually from 46.1 µM), inactives show at the top dose activity, negative = less viability, hits mostly cytotoxic; 360,000 tested, 1.6% active; AID 686970;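 note: NT is the 2HG producing partner of a matched IDH1 knockdown line; potency is the fitted concentration of half-maximal effect; 0% = DMSO-treated cells and -100% = media-only wells without cells; nearly all actives have a fitted effect of over 55% in size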
#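 Viability of the 2HG-overproducing fibrosarcoma line after 48 hours of compound exposure at 37 degrees C was determined by luminescence with CellTiter-Glo, and concentration-effect curves were then fitted and categorized.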
# DT40 TDP1 CPT: DT40-hTDP1 cell growth loss with CPT; Potency, µM (titrated, usually from 46.2 µM), for inactives: top-dose activity change, negative = growth inhibition, hits mostly inhibitors; 420,000 tested, 12% active; chicken DT40 Tdp1-/-;hTDP1 cells + 20 nM CPT, ATP luminescence, 48 h; note: potency is the fitted concentration of half-maximal effect; nearly all actives have a fitted effect of over 55% in size
#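 Cell growth measured by CellTiter-Glo luminescence after a minimum 48 h, 37 C compound exposure with 20 nM CPT in Tdp1-knockout DT40 cells stably expressing hTDP1, seeded 400/well; qHTS titration format.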
# TDP1 cell noCPT: qHTS for Inhibitors of human tyrosyl-DNA phosphodiesterase 1 (TDP1): qHTS in cells in absence of CPT; 420,000 tested, 15% active; Potency, µM (titrated, usually from 46.2 µM), for the others: at the top dose activity change, negative = growth inhibition, most hits filed as inhibitors; DT40 Tdp1-/- hTDP1 cells, no CPT, ATP luminescence, 48 h; note: potency is the fitted concentration of half-maximal effect; nearly all actives have a fitted effect of over 55% in size
#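 Camptothecin absent (DMSO only). Human TDP1-complemented DT40 knockout cells, 400 cells/well, 37 °C for minimum 48 hr; ATP measured via CellTiter-Glo, 30 min dark incubation, luminescence.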
# IL-1B inflam inh: blocks inflammasome-driven IL-1 beta release. activity change, % at 57.5 µM. THP-1 LPS/ATP IL-1B secretion, AlphaLISA, 16 h; hits give low values. 360,000 tested, 4.7% active. AID 743279; in the data active = activity change below about -50%; inconclusive = mostly about -30% to -49%
#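 Secreted IL-1B measured by AlphaLISA bead assay after 16 h compound exposure of THP-1 cells; compounds (final up to 57.5 uM) added 1 h before LPS (250 ng/mL) and ATP (1.25 mM) stimulation; lower signal means less secretion.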
# HT1080 IDH1KD tx: HT-1080 IDH1 knockdown cell toxicity (counter line) | HT-1080 IDH1 knockdown viability, ATP luminescence, 48 h | Potency, µM (series often up to 46.1 µM), without a hit: at the top dose activity, negative = toxicity, hits mostly cytotoxic | 360,000 tested, 2% active | AID 686971;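 note: potency is the fitted concentration of half-maximal effect; 0% = DMSO wells and -100% = cell-free medium wells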
#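 Assay cells: HT-1080 with IDH1 knockdown, 750 per well, RPMI/5% FBS. Exposure: 48 h at 37 °C following 2 h pre-incubation. Read: CellTiter-Glo luminescence; fitted concentration-response, curve class assigned.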
# ELG1 repair inh: ELG1-dependent DNA repair inhibition; AID 504467; Potency, µM (highest dose often 46.1 µM), for inactives: at the highest dose activity change, negative = inhibition, most hits filed as inhibitors; 330,000 tested, 2.3% active; HEK293T ELG1-luciferase reporter, luminescence, 16 h; DNA damage induced by 5-fluorouridine; note: potency is the fitted concentration of half-maximal effect; nearly all actives have a fitted effect of over 55% in size
#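 Luminescence from the luciferase reporter, measured 30 min after ONE-Glo reagent at room temperature, was the read-out. Beforehand, 2,000 cells per well were exposed for 16 hr at 37 °C to 5-fluorouridine together with compound or vehicle.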
# * marks the source's active call; other numbers are inactive results; ? = inconclusive; . = not tested or not shown; [ ] = dose if it differs, or a comment. Unless noted, calls come from the whole dose curve; as a rule, active = well fitted curve in the direction sought with a large enough effect; inconclusive = small, poorly fitted or top-dose-only effect, or another doubt; inactive = no such curve, though single readings can be large; an effect the other way counts as inactive or inconclusive. Unless noted, % is set by controls: 0 for no effect and ±100 for the full control effect.
SMILES,HT1080-NT tox,DT40 TDP1 CPT,TDP1 cell noCPT,IL-1B inflam inh,HT1080 IDH1KD tx,ELG1 repair inh
CC1(C(=O)NS(=O)(=O)Cc2ccccc2C(F)(F)F)CCN1C(=O)C/C=C/c1ccccc1 (stereo not given),9%,?,23µM*,27,2%,.
COc1ccc(-n2c(CN3CCN(c4ccc(F)cc4)CC3)nc3ccc([N+](=O)[O-])cc3c2=O)c(OC)c1,0%,?,?,21,6%,?
COc1ccc(C2C(=O)N(C3CCCCC3)CC(=O)N2Cc2ccc3c(c2)OCO3)cc1 (stereo not given),-11%,?,?,-23,-5%,?
CS(=O)(=O)N(CC(=O)N1CCN(c2ccccc2F)CC1)c1cc(C(F)(F)F)ccc1Cl,9%,?,16µM*,0,0%,?
CCN(CC)S(=O)(=O)c1cc(C(=O)Nc2cc(C)on2)ccc1Cl,2%,-27%,?,-6,-10%,16µM*
O=[N+]([O-])c1ccc2[nH]c(O)c(N=NC(=S)NCC3CCCO3)c2c1 (stereo not given),3%,?,15µM*,9,5%,4%
COC(=O)CSc1ccnc2cc(Cl)ccc12,4%,-1%,13%,35,1%,5%
O=C(c1ccncc1)N1CCC[C@@]2(CCN(c3ccccn3)C2)C1,.,26%,0%,.,.,.
O=C(Nc1nc2ccccc2s1)c1cnccn1,2.8µM*,?,?,11,?,?
COc1ccc(NC(=O)CN2CCN(Cc3ccccc3)CC2)cc1,5%,7%,-1%,3,8%,-9%
Cc1ccc2c(c1)C1CN(C)CCC1N2C(=O)COc1ccc(N(C)C(=O)c2ccccc2)cc1 (stereo not given),-1%,5.2µM*,13µM*,0,-9%,-7%
O=C(O)c1ccccc1C(=O)c1ccc2oc(=O)[nH]c2c1,16%,4%,-4%,6,19%,.
CCN(CC)S(=O)(=O)c1cccc(C(=O)N/N=C(\C)c2ccc(O)cc2O)c1,?,4.6µM*,6.5µM*,93,1.5µM*,?
Cc1ccc(NC(=O)Nc2nnc(N3CCCC3)s2)cc1,.,0%,-7%,.,.,.
CC(C)(CN1CCCN(CC(C)(C)C(=O)O)C1=O)C(=O)O,8%,-10%,-6%,-9,8%,.
COc1ccc2[nH]cc(CCNc3ncncc3-c3ccoc3)c2c1,.,4.6µM*,7.3µM*,.,.,.
COc1ccc(CNCC(O)COc2cccc3c2OC(C)(C)C3)cc1 (stereo not given),?,9.2µM*,8.2µM*,?,-29%,9.2µM*
CN(C)CCN1C(=O)C2C(C(=O)Nc3cc(Cl)cc(Cl)c3)C3C=CC2(O3)C1C(=O)NC1CCCCC1 (stereo not given),-18%,4%,-2%,-68*,-11%,6%
O=C(COc1ccccc1-c1ccccc1)NNC(=O)NC1CCCCC1,-22%,-19%,?,-3,-9%,?
Cc1ccc(-c2nc(CSCC(=O)NCCCN3CCOCC3)c(C)o2)cc1,-6%,-1%,9%,-17,-7%,-1%
O=C1N=C(N2CCCC2)S/C1=C\c1ccccc1,-3%,-24%,-20%,-6,6%,16%
O=C(C[C@@H]1C/C=C\C[C@H](NC(=O)OCC2c3ccccc3-c3ccccc32)C(=O)OC[C@H]2CCCN2C1=O)N[C@H](CO)Cc1ccccc1,-12%,4.6µM*,5.2µM*,-16,-10%,?
O=C(CCCc1c[nH]c2ccccc12)NCCc1c[nH]c2ccccc12,-20%,?,16µM*,?,-21%,-20%
CC(=O)c1cccc(NC(=O)c2cccc(S(=O)(=O)N3CCOCC3)c2)c1,2%,7%,-21%,0,5%,?
COc1ccc(NC(=O)c2cc(Br)ccc2Cl)c([N+](=O)[O-])c1,-27%,1%,-15%,-4,-29%,8%
SMILES,HT1080-NT tox,DT40 TDP1 CPT,TDP1 cell noCPT,IL-1B inflam inh,HT1080 IDH1KD tx,ELG1 repair inh
O=C(Nc1ccc2c(c1)OCCO2)C(C1CC1)N1CCN(C/C=C/c2ccccc2)CC1 (stereo not given),0%,?,?,-14,-1%,.
Cc1cccc(CN2CCN(C(c3ccccc3)c3ccc(Cl)cc3)CC2)c1 (stereo not given),?,?,7.3µM*,20,?,0%
CCCCN(CCCC)C(=O)CSc1nnc2n(C)c(=O)c3c4c(sc3n12)CCCC4,-5%,?,23µM*,9,-5%,10%
Cc1cccc(C)c1OCCn1c(C2CC(=O)N(c3cccc(Cl)c3)C2)nc2ccccc21 (stereo not given),.,16µM*,13µM*,.,.,.
C#CCN(C[C@@H]1[C@@H](OC(=O)NCc2ccccc2)[C@@H](OC(=O)NCc2ccccc2)Cn2c(=O)n(CCCCCC)c(=O)n21)S(=O)(=O)c1ccc(C)cc1,-7%,?,?,-5,0%,.
Cc1ccc(F)cc1NC(=O)C1C2CCC(O2)C1C(=O)O (stereo not given),6%,2%,5%,19,-5%,?
Cc1ccc(NC(=O)Cn2c(=O)n(Cc3nc(C)no3)c(=O)c3cc4c(cc32)OCO4)cc1,.,-20%,-25%,.,.,.
O=C(NCCOCc1ccccc1)C(c1ccccc1)c1ccccc1,-2%,-25%,?,-25,-1%,-5%
Fc1ccccc1NC(=S)NCCc1ccccc1,-1%,7.3µM*,9.2µM*,39,0%,?
CC(C)(CNC(=O)c1cccc(F)c1)CNC(=O)c1cccc(F)c1,-7%,?,18µM*,1,11%,.
O=C(O)CSc1cc(C(=O)c2ccccc2O)cn2c(=O)c3c4c(sc3nc12)CCCC4,-5%,3%,-1%,10,2%,-7%
Cc1ccc(C(C(=O)NCc2ccco2)N(C(=O)CNC(=O)c2cccs2)c2c(C)cc(C)cc2C)cc1 (stereo not given),8%,10µM*,10µM*,77,1%,18%
COc1cccc(CNC(=O)CN2C(=O)CSc3c2c(C)nn3-c2ccccc2)c1,.,-24%,-28%,.,.,.
COc1cc(NC(=O)Nc2nc(C(N)Cc3ccc(C(F)(F)F)cc3)cs2)cc(OC)c1OC (stereo not given),21µM*,12µM*,12µM*,-30,18µM*,.
Cn1cc(CN2CCC(C3(c4ccccn4)NC(=O)N(CC4CCCO4)C3=O)CC2)c2ccccc21 (stereo not given),.,?,-20%,.,.,.
Cc1ccc(-c2nc(N)c3c(-c4ccc(C)cc4)nn(C(C)(C)C)c3n2)cc1,15%,?,-30%,-3,14%,0%
O=C(O)CNc1nc(NCc2ccc(Cl)cc2)ccc1[N+](=O)[O-],3%,-2%,-9%,-13,4%,.
Nc1sc(-c2ccccc2)cc1-c1n[nH]c(=S)n1C1CCCCC1,3.7µM*,16µM*,2.6µM*,29,1.5µM*,21µM*
